Bioassay records deposited in PubChem BioAssay by The Scripps Research Institute Molecular Screening Center.
MITF primary: human MITF inhibition, primary screen | AlphaScreen MITF homodimerization, bead proximity signal | 650,000 compounds, 0.91% hits | O75030 | inhibition, % at 2.6 µM; in the data active = inhibition above about 50%
TEAD-YAP inh: TEAD-YAP interaction inhibition | AID 1259422 | HEK-TIYL cells, TEAD-Gal4/YAP UAS-luciferase luminescence | 640,000 compounds, 1.4% hits | inhibition, % at 9.12 µM; in the data active = inhibition above about 32%
GPR151 activ: human GPR151 activation | Q8TDV0 | PathHunter beta-arrestin GPR151 cells, luminescence | activation, % at 11.2 µM | 650,000 compounds, 1% hits; in the data active = activation above about 4.9%
FBW7 act: human FBW7 E3 ligase activation, primary screen; Q969H0; AlphaScreen FBW7–phospho-cyclin E peptide binding, activator screen; normalized activity (activation), % at 26.1 µM; 650,000 compounds, 0.13% hits; AID 1259310; in the data active = normalized activity above about 1.9%;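 also: purified mutant Fbw7 with reduced substrate affinity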
GPR151 confirm: confirmation of human GPR151 activators | GPR151 PathHunter beta-arrestin cells, luminescence, 90 min; % of EA-reagent control over plate median | activation, % at 11.2 µM | 6,700 tested, under 10 active | shares compounds with GPR151 activ | AID 1508609;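 active = mean percent activation across replicates above the confirmation screen cutoff of 4.91%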
GPR119 counter: activates human GPR119 in a GPR151 counter-screen | 6,700 compounds, 0.3% hits | activation, % at 11.2 µM | shares compounds with GPR151 activ | AID 1508611 | GPR119 PathHunter beta-arrestin cells, luminescence, 90 min; 0 = compound-well median, 100 = enzyme-acceptor control;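 active = mean percent activation in the counterscreen above 29.09%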;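 also: counterscreen on off-target GPR119 to flag nonselective hits from the GPR151 activator screen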
Target sequence (Q8TDV5 whole entry, looked up): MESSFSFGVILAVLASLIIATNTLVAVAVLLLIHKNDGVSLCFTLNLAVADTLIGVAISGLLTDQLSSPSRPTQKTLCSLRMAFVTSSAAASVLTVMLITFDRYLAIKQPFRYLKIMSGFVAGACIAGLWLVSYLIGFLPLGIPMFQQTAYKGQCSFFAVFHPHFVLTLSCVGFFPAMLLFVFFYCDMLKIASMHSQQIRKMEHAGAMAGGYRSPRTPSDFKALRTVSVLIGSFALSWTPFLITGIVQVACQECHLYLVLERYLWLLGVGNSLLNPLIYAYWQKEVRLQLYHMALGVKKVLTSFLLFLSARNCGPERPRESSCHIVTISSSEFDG
Large screens that a line does not name were inactive (follow-up assays come after a bar, where shown). Rows were chosen to be rich in hits. Some 3.4% of all compounds tested hit in one or more screens of this group.

Cc1csc(=Nc2ccccc2F)n1/N=C/c1ccsc1	none
O=C(Nc1nc(-c2ccccn2)cs1)c1ccccc1[N+](=O)[O-]	TEAD-YAP inh 54, GPR151 activ 5.4 | GPR151 confirm inactive | GPR119 counter inactive
CC(=O)N1CCN(C(=O)c2ccc3c(c2)OCO3)CC1	GPR151 activ 5.5 | GPR151 confirm inactive | GPR119 counter inactive
CC(C)n1cnc2c(N)nc(NCCN3CCOCC3)nc21	none
Cc1ccc(C(=O)N/C(=C\c2ccco2)C(=O)Nc2ccccc2)cc1C	GPR151 activ 5.6 | GPR151 confirm inactive | GPR119 counter inactive
Cc1ccccc1NC(=O)NCCn1ccnc1C	none
CCCCNCc1cc(Cl)c(OCC(=O)NC(C)(C)C)c(OCC)c1	GPR151 activ 7.0 | GPR151 confirm inactive | GPR119 counter inactive
CCCC1=NN(S(=O)(=O)c2ccc(C)cc2)C(O)(C(F)(F)F)C1 (centres undefined)	GPR151 activ 5.5 | GPR151 confirm inactive | GPR119 counter inactive
COc1ccc2nc(NC(=O)C34CCC(C)(C(=O)C3)C4(C)C)sc2c1 (centres undefined)	GPR151 activ 9.1 | GPR151 confirm inactive | GPR119 counter inactive
O=c1nc2s/c(=C\c3ccc(-c4ccccc4F)o3)c(=O)n2c2sc3c(c12)CCCC3	none
Nc1nc(SCc2nc(-c3ccccc3)no2)[nH]c(=O)c1-c1ccccc1	GPR151 activ 6.0 | GPR151 confirm inactive | GPR119 counter inactive
CC(C)(C)c1nnc(Nc2cc(Cl)ccc2Cl)[nH]c1=O	GPR151 activ 5.7 | GPR151 confirm inactive | GPR119 counter inactive
COc1ccc(-c2[nH]ncc2C(=O)NCc2cccs2)cc1	none
COc1ccc(OC)c(-c2cc(C(=O)N/N=C/c3c(C)nn(-c4ccccc4)c3C)[nH]n2)c1	GPR151 activ 5.2 | GPR151 confirm inactive | GPR119 counter inactive
CC(C)CN1C(=O)C(=O)N(CC(=O)NC2CCCc3ccccc32)C1=O (centres undefined)	none
COc1cc(S(=O)(=O)Nc2cccc(C)c2)ccc1NC(C)=O	none
O=C(NCSC1=NCCS1)c1ccccc1	GPR151 activ 8.2 | GPR151 confirm inactive | GPR119 counter inactive
Cc1ccc(Cl)c2c1NC(=O)C21SCCS1	GPR151 activ 8.6 | GPR151 confirm inactive | GPR119 counter inactive
COCCCNC(=O)CCc1c(C)nc2cc(-c3ccccc3)nn2c1C	GPR151 activ 5.3 | GPR151 confirm inactive | GPR119 counter inactive
Cc1cc(C)n(-c2nc(-c3ccc(Br)cc3)cs2)n1	none
O=C(OCc1ccccc1)/C(=C/c1cccc([N+](=O)[O-])c1)NC(=O)c1ccco1	none
CC(O)CC(=O)N1CCc2cc(S(=O)(=O)N(C)C)ccc21 (centres undefined)	GPR151 activ 5.3 | GPR151 confirm inactive | GPR119 counter inactive
CC(Sc1nc(-c2ccco2)nc2c1c(=O)n(C)c(=O)n2C)C(=O)O (centres undefined)	GPR151 activ 9.6 | GPR151 confirm inactive | GPR119 counter inactive
COC(=O)c1cc(OC)c(OC)cc1NC(=O)c1ccccc1C	GPR151 activ 9.7 | GPR151 confirm inactive | GPR119 counter inactive
COc1ccccc1/C=C(\C#N)c1nc(-c2ccc([N+](=O)[O-])cc2)cs1	none
O=C(O)CCc1nn2c3ccccc3n(CC(=O)O)c2nc1=O	GPR151 activ 21 | GPR151 confirm inactive | GPR119 counter inactive
CCN(Cc1ccccc1)C(=O)Cc1cccs1	none
CC(C)(c1ccccc1)c1ccc(OCC(=O)NCc2ccco2)cc1	none
CCn1c(=O)n(CC(=O)Nc2cc(OC)ccc2OC)c2cccnc21	none
O=C1CC(c2cccc(I)c2)c2ccc3ccccc3c2N1 (centres undefined)	none
COc1ccc2c(c1)CC(C(=O)Nc1ccc(-c3cn[nH]c3)cc1OCCCO)CO2 (centres undefined)	none
Cc1cccc(OCC(O)CN2CCCCCC2)c1C (centres undefined)	GPR151 activ 9.8 | GPR151 confirm inactive | GPR119 counter inactive
COc1ccc(NC(=O)c2cc(C)nc3ccccc23)cc1S(=O)(=O)N1CCCCC1	GPR151 activ 8.4 | GPR151 confirm inactive | GPR119 counter inactive
Cc1ccc(N2C(=O)NC(=O)/C(=C\c3ccco3)C2=O)cc1C	none
C=CCOc1ccc(/C=C2/C(=O)NC(=O)N(c3ccc(OCC)cc3)C2=O)cc1OCC	GPR151 activ 7.6 | GPR151 confirm inactive | GPR119 counter inactive
CC(NC(=O)Cc1csc(NC(=O)c2ccccc2)n1)c1ccccc1 (centres undefined)	none
CCOc1ccc(NC(=O)C2=CCN(S(=O)(=O)c3ccccc3)CC2)cc1	GPR151 activ 5.4 | GPR151 confirm inactive | GPR119 counter inactive
COc1cccc(OC)c1C(=O)Nc1ccc(Br)cn1	GPR151 activ 15 | GPR151 confirm inactive | GPR119 counter inactive
N=C(N)c1cccc(NC(=O)Nc2cccc(C(=N)N)c2)c1	none
COc1ccc(C(=O)/C=C/Nc2cccc(C)c2)cc1	none
CCOC(=O)C1CCN(Cc2ccc(Cl)cc2Cl)CC1	none
CCCC(=O)N(CC)c1ccccc1C	none
CC1CCCCN1CCNC(=O)C1(S(=O)(=O)c2ccc(Cl)cc2)CC1 (centres undefined)	GPR151 activ 6.7 | GPR151 confirm inactive | GPR119 counter inactive
C=CCNC(=O)COc1c(C)cc(Br)cc1C	GPR151 activ 11.8 | GPR151 confirm inactive | GPR119 counter inactive
CCC(=O)N1CCN(c2ccc(NC(=O)c3ccco3)cc2)CC1	GPR151 activ 5.4 | GPR151 confirm inactive | GPR119 counter inactive
CC(=O)Oc1cc(C(=O)Nc2ccc(F)cc2)cc(C(=O)Nc2ccc(F)cc2)c1	none
CC(/C=C/N(C)C)=C1C(=O)N(C)c2ccccc2N(C)C1=O	none
O=C(O)CN(CC(=O)Nc1ccc2c(c1)OCCCO2)Cc1ccccc1	GPR151 activ 9.1 | GPR151 confirm inactive | GPR119 counter inactive
CC(=O)Nc1sc2c(c1C#N)CCN(C(C)=O)C2	none
Cc1ccc(S(=O)(=O)N/N=C/c2ccccc2Cl)cc1[N+](=O)[O-]	none
Cc1ccc(-c2nc3cc(Cl)ccc3c(=O)o2)cc1C	none
O=c1[nH]c2ccccc2nc1C(F)(F)C(F)(F)C(F)(F)C(F)F	GPR151 activ 5.5 | GPR151 confirm inactive | GPR119 counter inactive
Cc1cc(NC(=O)c2cccs2)cc(C)c1OCC(=O)N1CCOCC1	GPR151 activ 5.2 | GPR151 confirm inactive | GPR119 counter inactive
